Test results reported in PubChem BioAssay (Tox21).
Inconclusive results are not listed. Values without a mark were called inactive. Activity calls are given as the source filed them. Calls come from the whole dose curve; as a rule, active = well fitted activation curve with a large enough effect in the repeat runs; inconclusive = weak or mixed curves; inactive = flat fitted curve, though single readings scatter.

Test: A CellTox Green Cytotoxicity Assay to monitor cytotoxicity in HepG2 cells - 24 hour (AID 1224878); note: nearly all actives have a fitted effect of over 45% in size
Settings: CellTox Green fluorescence; series mostly up to 76.8 µM; cytotoxicity: at the top concentration
Source text: National Center for Advancing Translational Sciences [NCATS]
NIH Chemical Genomics Center [NCGC]
U.S. Environmental Protection Agency [EPA]
National Institutes of Environmental Health Sciences [NIEHS]
National Toxicology Program [NTP]
Cell-based models are critical for drug discovery. Determining the natural cytotoxic effects resulting from test compounds is an essential research activity. A CellTox Green Cytotoxicity Assay to monitor cytotoxicity in real time of continues cell culture during 40 hours of the compound treatment was used to screen Tox21 10K library compounds in HepG2 cells. CellTox Green Cytotoxicity Assay is a nonlytic, homogeneous, biofluorescent method to measure cytotoxicity in cell culture after experimental manipulation. The assay system uses a proprietary asymmetric cyanine dye that is excluded from viable cells but preferentially stains the dead cell's DNA. […] Viable cells produce no appreciable increases in fluorescence. Therefore, the fluorescence signal produced by the binding interaction with dead cell DNA is proportional to cytotoxicity.
The mixture of HepG2 cell suspension and reagents were dispensed at 600cells/6 ul/well in 1536-well tissue culture treated black solid bottom plates using a Multidrop dispenser. After the assay plates were incubated at a 37 C/5% CO2 incubator for 5 hours, 23 nL of compounds dissolved in DMSO, positive and negative controls was transferred to the assay plate by a pintool work station. The plates were incubated at 37 C for 40 hours. The fluorescence intensity were measured at 0h, 8h, 16h, 24h, 32h and 40h time points using ViewLux plate reader during compound treatment.
% is set by controls: 0 for no effect and ±100 for the full control effect; potency is the fitted concentration of half-maximal effect.

Structure (SMILES) | cytotoxicity | Potency
Cl/C(=C\n1cncn1)c1ccc(Cl)cc1Cl | 6.33% [at 35.3 µM] | 
CCCCCCCCCCCCCCCCCBr | -11% [at 15.8 µM] | 
O=C(c1ccccc1)c1ccc2n1CCC2C(=O)O (stereo not given) | -11.7% [at 35.3 µM] | 
CC1CCc2cc(F)cc3c(=O)c(C(=O)O)cn1c23 (stereo not given) | -14.7% [at 35.3 µM] | 
CC(C)c1cccc(C(C)C)c1NC(=O)NS(=O)(=O)c1cc(C(C)(C)O)co1 | -0.0485% | 
Cc1c(Cn2ccnc2)c2ccccc2n1CCC(=O)O | 2.35% [at 35.3 µM] | 
N#Cc1cc2ccccc2c2ccccc12 | -13.3% | 
CC(C)NCC(O)COc1ccc(CC(N)=O)cc1 (stereo not given) | -9.05% | 
C=C(C)C(=O)OC(C)C | -6.05% | 
Nc1cnn([C@@H]2O[C@H](CO)[C@@H](O)[C@H]2O)c(=O)n1 | -2.71% | 
O=C(O)C(c1ccc(Cl)cc1)c1ccc(Cl)cc1 | -7.12% | 
CC(C)CC=O | 0.874% | 
CCc1nn(C2CCCCC2)c2cc(C3(C#N)CCC(C(=O)O)CC3)ccc12 (stereo not given) | 1.72% | 
O=C(O)COC(=O)Cc1ccccc1Nc1c(Cl)cccc1Cl | -5.8% [at 35.3 µM] | 
O=C1Nc2cc(Cl)ccc2Oc2ccccc21 | -1.69% [at 35.3 µM] | 
COCCOCCOCCOCCOC | -2.86% | 
COCCO | -4.62% | 
N[C@H]1C(O)O[C@H](CO)[C@H](O)[C@@H]1O (stereo not given in full) | -6.29% | 
Cc1cc(CC(=O)O)c(C)n1-c1ccc(Cl)cc1 | 10.8% [at 35.3 µM] | 
N#Cc1c(F)cccc1F | -0.537% | 

Structure (SMILES) | cytotoxicity | Potency
Cn1c(NCCN(CCO)CCCc2ccc([N+](=O)[O-])cc2)cc(=O)n(C)c1=O | -4.63% [at 35.3 µM] | 
COc1ccc2[nH]c(S(=O)Cc3ncc(C)c(OC)c3C)nc2n1 (stereo not given) | -9.76% [at 35.3 µM] | 
O=C(O)c1cn(C2CC2)c2cc(Cl)c(F)cc2c1=O | 0.0905% [at 35.3 µM] | 
O=S1(=O)N=C(O)c2ccccc21 | -9.97% [at 35.3 µM] | 
CC(C)c1ccccc1C(C)C | 3.37% | 
CC(C)(C)c1ccc(S)cc1 | -12.1% | 
CCOC(=O)C1=C(C)NC(C)=C(C(=O)OC)C1c1cccc([N+](=O)[O-])c1 (stereo not given) | -0.0465% [at 35.3 µM] | 
Cc1occc1S | -7.67% | 
CC(CN)CCCN (stereo not given) | 0.907% | 
O=C(O)c1cccc(N(Cc2cccnc2)c2ccc(OC(F)F)c(OC(F)F)c2)c1 | 3.32% | 
O=C(O)/C=C/c1cnc[nH]1 | -0.395% | 
NCCCN(CCO)CCO | -4.41% | 
CCCCC(CC)COCCCN (stereo not given) | 15.4% | 
CC(=O)Nc1ccc(/C=N/NC(N)=S)cc1 | 4.19% [at 35.3 µM] | 
CC1(C)CCC(C)(C)c2cc(NC(=O)c3ccc(C(=O)O)cc3)ccc21 | 24.1% [at 35.3 µM] | 
OCC1CC2CC1C1CCC(CO)C21 (stereo not given) | -2.57% | 
CCCCCCCC/C=C\CCCCCCCC(N)=O |  | 24.5 µM (active)
CC(C)NCC(O)c1cc(O)cc(O)c1 (stereo not given) | 1.7% [at 35.3 µM] | 
CCC(=O)OC(C)(C)C1CC=C(C)CC1 (stereo not given) | -8.14% | 
COC(Cc1ccccc1)OC | -7.97% | 
